According to PubChem BioAssay AID485297 (National Center for Advancing Translational Sciences (NCATS), 2010):
About 9,100 (2.8%) of roughly 320,000 compounds were called active. Not shown: some 3% with an inconclusive outcome. The entries come from a sample that favours actives as a whole. Values without a mark were called inactive. Calls follow the shape of the dose curve; as a rule, active = well fitted activation curve with a large enough effect; inconclusive = small, poorly fitted or top-dose-only effect; inactive = no such curve, though single readings can be large or run the other way.

Experiment: qHTS Assay for Rab9 Promoter Activators; also: nearly all actives have a fitted effect of over 60% in size; as to activation, negative = inhibition: % of control where 0% means no effect
Details: Huh7 Rab9 promoter-luciferase reporter, luminescence, 24 h; series mostly up to 9.22 µM; activation, negative = inhibition: at the top concentration
Procedure, shortened: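 Cell-based reporter: Huh7 stable for Rab9 promoter-driven luciferase, plated in reduced-serum medium with 10% FBS at 1500 cells/well, compound-treated 24 h at 37 °C, luminescence read after 10 min reagent.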
Potency is read from the fitted curve at half-maximal effect.

Compound | activation, negative = inhibition | Potency
O=C(NCc1ccccc1CN1CCCC1)c1cccc(S(=O)(=O)Nc2ccc(F)cc2)c1 | -1.74% | 
O=C(CSc1nc2ccccc2c(=O)n1-c1ccc(F)cc1)NC1CC1 | -4.04% | 
CCCCSc1nnc(-c2ccc(NC(=O)CC)cc2)n1C | -0.478% | 
c1ccc(-n2cccc2)c(N2CCCCC2)c1 | -2% | 
Cn1c(-c2ccco2)nc2cc3ccccc3cc21 |  | 3.98 µM (active)
COc1ccc(C(=O)Nc2ccccc2C(=O)NCc2ccco2)cc1 | -0.959% | 
CCCc1nc2oc3c(=O)[nH]cnc3c2c2c1COC(C)(C)C2 | -1.12% | 
CCOC(=O)[C@H]1[C@H]2COc3ccc(C)cc3[C@@H]2N2C(=O)CN(Cc3ccc(F)cc3)C(=O)[C@@]12C | 2.24% | 
CCN1/C(=C/c2ccc3ccc(C)cc3[n+]2CC)Sc2ccccc21 | -22.4% | 
CC(C)n1ncc2c(C(=O)Nc3ccc(CC#N)cc3)cc(C3CC3)nc21 | -8.64% | 
O=C(NC1CCCC1)c1cc(-c2ccccc2)on1 |  | 2 µM (active)
COc1cccc(C2=CC(=O)C[C@H](c3ccc(F)cc3)C2)c1OC | -9.93% | 
Nc1ccn(CC(=O)N2CCN(c3ccccn3)CC2)c(=O)n1 | -3.9% | 
O=C(Nc1ccc2c(c1)OCCO2)C1CCCN(c2ncccn2)C1 (centres undefined) |  | 0.316 µM (active)
O=C(COC(=O)c1ncc(Cl)c(Cl)c1Cl)NCc1ccccc1 | -2.67% | 
OC(c1nc2ccccc2[nH]1)C(O)C(O)C(O)c1nc2ccccc2[nH]1 (centres undefined) | 11.6% | 
COc1ccc(C2Nc3ccccc3C(=O)N2Cc2ccccc2)cc1Cn1nnc2ccccc21 (centres undefined) | 1.82% | 
CC(C)C(=O)Nc1ccc2c(c1)oc1ccccc12 |  | 0.891 µM (active)
CCOc1ccc2cc(C#N)c(SCC(=O)OC)nc2c1 |  | 1.58 µM (active)
CCCCCc1c(C)nc(N2CCN(Cc3ccc4c(c3)OCO4)CC2)[nH]c1=O | 0.809% | 
CN(CCO)Cc1csc2ccc(Br)cc12 | -3.42% | 
CC(C)CNS(=O)(=O)c1ccc(C(=O)Nc2ccc3c(c2)OCO3)cc1 | -4.4% | 
Cc1nc2cc(-c3ccc(F)cc3)nn2c(N2CCOCC2)c1C | 3.71% | 
CC1CCCN(S(=O)(=O)c2ccc(C(=O)Nc3nnc(-c4ccncc4)o3)cc2)C1 (centres undefined) |  | 1.41 µM (active)
O=C(c1cc(-c2ccccc2O)on1)N1CCCC1 |  | 3.98 µM (active)
CCc1noc(C)c1C(=O)N1CCN(S(=O)(=O)c2cccc(C(F)(F)F)c2)CC1 | 13.5% | 
C/C=C(/C)C(=O)O[C@@H]1c2cc3c(c4c2[C@@]2(CO4)C(=O)C(OC)=C(OC)C=C2C[C@@H](C)[C@H]1C)OCO3 | -1.59% | 

Compound | activation, negative = inhibition | Potency
CCN(CC)c1ccc(NC(=O)c2ccc(Cl)nc2)cc1 | -25.6% | 
CCOC(=O)C1=C(COC(=O)[C@H](C)NS(=O)(=O)c2ccccc2F)NC(=O)NC1C (some centres undefined) | -5.3% | 
Cc1cc(C)n2nc(C(=O)Nc3cccc(S(=O)(=O)N4CCOCC4)c3)nc2n1 | -0.106% | 
COC(=O)c1ccc(C(=O)NC2CC(C)(C)Cc3c2cnn3-c2ccc(F)cc2)nc1 (centres undefined) | 0.0943% | 
CN1CCN(S(=O)(=O)c2ccc(N3CCN(c4ccccc4O)CC3)c([N+](=O)[O-])c2)CC1 | -3.77% | 
Cc1cc2oc(C(=O)Nc3c(C)n(C)n(-c4ccccc4)c3=O)c(C)c2cc1Cl | -5.97% | 
Cc1ccc(S(=O)(=O)N(NC2=NS(=O)(=O)c3ccccc32)C(=O)c2ccccc2)cc1 | 0.999% | 
CCOc1ccc(C(=O)CCC(=O)Nc2ccncc2)cc1 | 0.344% | 
CC(=O)c1c(C)[nH]c(C(=O)OCC(=O)Nc2c(C)n(C)n(-c3ccccc3)c2=O)c1C | -1.35% | 
O=C(c1cc(-c2cccs2)on1)N1CCCCC1 |  | 0.562 µM (active)
Cc1ccc(-c2csc(NC(=O)C3=COCCO3)n2)cc1C | -1.89% | 
COc1ccc(Br)cc1C(=O)NC(=S)Nc1cc(-c2nc3ccccc3[nH]2)ccc1C | -4.21% | 
Cc1cccc(-c2nc(Nc3ccc(O)cc3)c3ccccc3n2)c1 | 0.0923% | 
Cc1nc(C)c(-c2csc(NCCc3ccccc3)n2)s1 | -3.17% | 
CCc1ccc(NC(=O)Cn2nnc(C(=O)NCc3ccc4c(c3)OCO4)c2N)cc1 | -9.68% | 
CCOc1ccc(OCc2cccc(C(=O)N(CC)CC)c2)cc1 |  | 0.141 µM (active)
CN(C)S(=O)(=O)c1ccc2oc(SCC(=O)Nc3ccccc3F)nc2c1 |  | 1.41 µM (active)
CC(=O)Nc1cc2ccc(OC(C)=O)cc2oc1=O | 3.39% | 
Cc1nn(CC(=O)Nc2nc3ccccc3s2)c(C)c1[N+](=O)[O-] | -6.26% | 
COc1ccc(Cl)cc1NC(=O)CN(C)C(=O)c1ccc2n[nH]nc2c1 | -1.33% | 
Cc1ccc(S(=O)(=O)NCCC(=O)NCc2ccc(Cl)cc2)cc1C | -1.24% | 
Cc1ccc(Nc2ncnc3c2cnn3C)c(C)c1 | 4.52% | 
CC(=O)c1cc(C#N)c(SCC(=O)Nc2nccs2)nc1C |  | 1.26 µM (active)
C/C(=N\NC(=S)Nc1ccc(C)cc1)c1cc2ccccc2o1 | -2.42% | 
O=C(CCc1nc2sc3c(c2c(=O)[nH]1)CCCC3)NCC(=O)Nc1ccccc1Br | -0.0082% | 
CCOc1ccc(N2C(=O)CSC2=NC#N)cc1 | -2.64% | 
CC(C)N(Cc1nnc(-c2ccccc2Br)o1)C(=O)c1cc(Cl)nc2ccccc12 | -1.96% | 
